# Screens as filed in PubChem.
# TDP1 cell CPT – growth inhibition of DT40 Tdp1-/-;hTDP1 cells with camptothecin (screen for TDP1 inhibitors) | chicken DT40 Tdp1-/-;hTDP1 cells + 20 nM CPT, ATP luminescence, 48 h | Potency, µM (highest dose often 46.2 µM), most hits filed as inhibitors | 12% of 420,000 active | AID 686979; note: nearly all actives have a fitted effect of over 55% in size
#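 Cell growth measured by CellTiter-Glo luminescence after a minimum 48 h, 37 C compound exposure with 20 nM CPT in Tdp1-knockout DT40 cells stably expressing hTDP1, seeded 400/well; qHTS titration format.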
# Gal4-VP16 FLuc – inhibits Gal4-VP16 luciferase reporter, ROR gamma counter-screen | 3.5% of 310,000 active | AID 2546 | Potency, µM (series often up to 53.6 µM), usual class: inhibitors | Drosophila S2 Gal4-VP16 UAS-luciferase, luminescence, 20 h;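 note: Gal4-VP16 expression switched on by copper sulfate through the metallothionein promoter; nearly all actives have a fitted effect of over 50% in size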
# DT40 TDP1 no CPT – qHTS for Inhibitors of human tyrosyl-DNA phosphodiesterase 1 (TDP1): qHTS in cells in absence of CPT; Potency, µM (top dose mostly 46.2 µM), usual class: inhibitors; AID 686978, 2013; 15% of 420,000 active; DT40 Tdp1-/- hTDP1 cells, no CPT, ATP luminescence, 48 h; note: nearly all actives have a fitted effect of over 55% in size
#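 Seeded 400 DT40-hTDP1 cells/well (vehicle DMSO, no 20 nM CPT); pinned compounds; ≥48 hr at 37 °C; CellTiter-Glo luminescence as viability measure.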
# TDP1 inh – blocks human tyrosyl-DNA phosphodiesterase 1; Q9NUW8; recombinant TDP1, AlphaScreen DNA substrate cleavage; Potency, µM (top dose mostly 130 µM), hits mostly inhibitors; 0.28% of 350,000 active; AID 485290; note: nearly all actives have a fitted effect of over 40% in size
# Target sequence (Q9NUW8 whole entry, looked up): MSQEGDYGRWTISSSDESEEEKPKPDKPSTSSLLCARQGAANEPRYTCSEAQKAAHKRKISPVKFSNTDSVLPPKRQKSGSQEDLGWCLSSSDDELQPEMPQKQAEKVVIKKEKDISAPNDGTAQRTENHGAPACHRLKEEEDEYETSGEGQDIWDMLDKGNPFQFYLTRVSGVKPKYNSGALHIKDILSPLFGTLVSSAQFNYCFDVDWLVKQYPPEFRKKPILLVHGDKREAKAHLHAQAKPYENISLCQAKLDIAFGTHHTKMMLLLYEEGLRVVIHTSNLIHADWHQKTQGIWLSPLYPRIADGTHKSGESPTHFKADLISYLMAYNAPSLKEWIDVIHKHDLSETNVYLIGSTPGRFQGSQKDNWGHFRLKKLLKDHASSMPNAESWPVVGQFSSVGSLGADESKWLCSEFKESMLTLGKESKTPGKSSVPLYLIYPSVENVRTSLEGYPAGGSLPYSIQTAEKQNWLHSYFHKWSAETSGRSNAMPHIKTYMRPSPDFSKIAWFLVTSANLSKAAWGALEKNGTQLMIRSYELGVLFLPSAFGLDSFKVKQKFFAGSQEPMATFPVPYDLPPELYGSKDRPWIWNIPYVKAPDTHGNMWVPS
#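 Recombinant human Tdp1 (E. coli-expressed, 1 nM final) preincubated with compounds 15 min at room temperature, then 5'-biotin/3'-phosphotyrosine-FITC DNA substrate (15 nM final) added for 5 min. AlphaScreen beads (10 ug/ml final) added 10 min; cleavage lowers signal.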
# RORg inh – inhibitors of mouse ROR gamma transcriptional activity. Drosophila S2 Gal4-RORgamma UAS-luciferase reporter, 20 h. Potency, µM (doses to about 53.6 µM), most hits filed as inhibitors. 5.4% of 310,000 active. AID 2551; note: nearly all actives have a fitted effect of over 60% in size
#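 Drosophila Schneider cells stably carrying a metallothionein-driven Gal4 DBD–ROR gamma fusion and a UAS-Photinus luciferase reporter were exposed to compound for 1 hr, then induced with copper sulfate (700 uM final) for 20 hr at ambient temperature before luminescence reading.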
# Numbers stand for hits; – = inactive; ? = inconclusive; · = no result shown; [ ] = dose if it differs, or a comment. Rows were chosen to be rich in hits. Some 19% of all compounds tested hit in one or more screens of this group. Calls come from the whole dose curve; as a rule, active = well fitted curve in the direction sought with a large enough effect; inconclusive = small, poorly fitted or top-dose-only effect, or another doubt; inactive = no such curve, though single readings can be large; an effect the other way counts as inactive or inconclusive.
SMILES,TDP1 cell CPT,Gal4-VP16 FLuc,DT40 TDP1 no CPT,TDP1 inh,RORg inh
COc1cc2[nH]c(=O)n(CCCCCC(=O)N3CC=C(c4ccccc4)CC3)c(=O)c2cc1OC,25.9µM,–,16.4µM,–,–
O=C1C(Cl)=C(Nc2ccc3cn[nH]c3c2)C(=O)c2ccccc21,1.64µM,?,2.06µM,–,7.08µM
COc1cccc(C(=O)C(C#N)=C(SC)SC)c1,2.6µM,?,2.3µM,–,–
O=C(CSc1nc2ccccc2c(=O)[nH]1)Nc1ccc(S(=O)(=O)N2CCCC2)cc1,16µM,–,?,–,–
C#CCOCCOCCOCCNc1nc(N2CCOCC2)nc(N2CCN(C(=O)[C@H](CCCCN)n3cc(CCCC)nn3)CC2)n1,0.21µM,·,1.3µM,·,·
CN(Cc1ccco1)C(=O)CN1C(=O)NC(c2ccccc2)(c2ccccc2)C1=O,–,·,–,–,·
COc1cccc(/C=N/NC(=O)c2cccs2)c1,–,–,–,–,–
O=C1CC(c2ccccc2)CC(O)=C1C=Nc1ccccc1O (stereo not given),?,–,?,–,11µM
CCOC(=O)C1(CCOc2ccccc2)CCN(Cc2ccc(OC)cc2)CC1,15µM,·,21µM,·,·
CNc1nc(-c2cccc(NS(C)(=O)=O)c2)nc2ccccc12,–,–,–,·,–
COc1cccc(-c2nc(N(C)C)c3ccccc3n2)c1,–,–,?,·,–
CCN(CC)C(=O)Cn1cc(C(=O)C(=O)N2CCN(C)CC2)c2ccccc21,–,–,–,–,–
CN(Cc1ccccc1)C(=O)COc1ccc(N(C)S(=O)(=O)c2ccc(F)cc2)cc1,16µM,–,15µM,–,?
Cc1ccccc1/C=C1\C(=O)Nc2ccc(F)cc21,–,–,?,·,–
O=C1Nc2ccccc2N(O)N1c1ccc(S(=O)(=O)N2CCOCC2)cc1,–,–,–,–,–
COc1ccc(-n2c(C)c(C(C)=O)c3cc(O)ccc32)cc1,·,–[0.365 µM],·,–,?
Cc1cccc(N2CCN(C(=O)c3cn(C4CCCCC4)c(=O)c4c3c3ccccc3n4C)CC2)c1C,?,·,16.4µM,–,·
N=c1c2c(ncn1CCN1CCOCC1)Oc1cc(O)ccc1C2c1ccccc1 (stereo not given),–,–,?,–,–
COc1ccc(C(=O)N(Cc2cccs2)Cc2cccs2)c(O)c1,·,·,·,–,·
CCOc1ccccc1CNC(=O)CCn1ccc2cc(S(=O)(=O)N3CCC(C)CC3)ccc21,9.2µM,·,12µM,–,·
COc1cccc(-c2ccc3ncnc(NCc4ccc(OC)cc4OC)c3c2)c1,?,–,?,·,–
OC(COc1cccc2ccccc12)CN1CCN(c2ccc(Cl)cc2)CC1 (stereo not given),?,–,23µM,–,–
Clc1ccccc1-c1nnc(SCc2nc(-c3ccccc3)no2)n1-c1ccccc1,18µM,·,7.3µM,–,·
O=C(NCc1ccco1)C(c1cccs1)N(C(=O)C1COc2ccccc2O1)c1cccc(O)c1 (stereo not given),23.1µM,–,13µM,–,–
O=C(N[C@@H](Cc1ccccc1)C(=O)OCc1ccccc1)c1nc[nH]c1C(=O)N1CCc2ccccc2C1,?,?,?,–,12.6µM
SMILES,TDP1 cell CPT,Gal4-VP16 FLuc,DT40 TDP1 no CPT,TDP1 inh,RORg inh
COC(=O)c1cccc(NC(=O)CCc2ccccc2)c1,–,–,–,–,?
Cc1[nH]c2ccccc2c1/C=C/c1ccnc2ccccc12,5.62µM,·,2.82µM,·,·
COC(=O)[C@@]1(Cc2ccc(F)cc2)[C@H]2c3cc(C(=O)N(C)C)n(CCSCCO)c3C[C@H]2CN1C(=O)c1ccccc1,?,–,–,–,–
c1ccc(-c2ncc3ccccn23)cc1,–,–,–,–,–
Cc1ccccc1N(CC(=O)NC(C)(C)C)C(=O)CCC(=O)Nc1nccs1,–,–,–,–,–
CN1CCN(c2ncc3nc(-c4ccccc4)c(=O)n(CCC#N)c3n2)CC1,?,–,16µM,·,–
OCCC1CN(Cc2cnc(-c3ccc(Cl)cc3)nc2)CCN1C1CCCCC1 (stereo not given),?,–,20.6µM,–,–
CCNc1ncc2nc(-c3ccc(OC)cc3)c(=O)n(C)c2n1,?,–,–,·,–
Cc1nc(-c2ccncc2)nc(NCCNc2ncccc2C(F)(F)F)c1Cl,11.6µM,–,7.31µM,·,–
CC(C)C(C)NC(=O)COc1ncnc2sccc12 (stereo not given),–,–,–,–,–
CCOC(=O)c1ccc(NC(=O)Nc2nncs2)cc1,0.018µM,·,0.0065µM,·,·
CCOC(=S)SCC(=O)Nc1ncc(C)s1,?,?,23µM,–,?
CCCCNC(=O)c1c(CSc2ccccc2)noc1C(=O)NCc1ccccc1,?,–,?,–,–
N#CC1=C(N)C2=CCCC[C@H]2[C@H](c2ccc(Br)cc2)C1(C#N)C#N,?,5.01µM,?,–,?
O=C(Nc1c(C(=O)Nc2ccccc2F)oc2ccccc12)c1cc2ccccc2o1,–,·,?,–,·
COc1ccc(C(=O)N2CCN(C(=O)c3ccco3)CC2)cc1OC,–,·,–,–,–[0.365 µM]
S=C(Nc1ccc(Br)cc1)N1CCN(c2ccccn2)CC1,–,?,–,·,11.2µM
COc1cc(OC)cc(C(=O)c2c(C)c(C#N)c3ccccn23)c1,2.31µM,–,2.31µM,·,–
COC(=O)c1ccccc1NC(=S)NC(NC(=O)COc1ccccc1)C(Cl)(Cl)Cl (stereo not given),–,?,–,–,5.6µM
CC1CCCCC1NC(=O)c1cccc(S(=O)(=O)N2CCN(Cc3ccccc3)CC2)c1 (stereo not given),16µM,·,21µM,–,·
CCOC(=O)C1C(=O)C=C(c2ccc(C)cc2)CC1c1cccc([N+](=O)[O-])c1 (stereo not given),?,–,?,–,–
COc1cccc(Nc2nc(-c3cccs3)nc3ccccc23)c1,?,–,23µM,–,–
NC(=O)CCS(=O)(=O)CCN1CCCCC1,–,·,–,–,?
CC(=O)n1cc([C@@H]2C=C(C(=O)NCc3ccccc3)O[C@H](OCc3ccc(CO)cc3)C2)c2ccccc21,7.3µM,–,9.2µM,·,–
Cc1noc(C)c1CN(C(=S)NC1CC2CCC1C2)c1ccccc1 (stereo not given),?,–,23.1µM,–,–
SMILES,TDP1 cell CPT,Gal4-VP16 FLuc,DT40 TDP1 no CPT,TDP1 inh,RORg inh
CC(=O)N1Cc2[nH]c3ccccc3c2CC1C(=O)O (stereo not given),–,–,–,·,–
Nc1ccccc1C(=O)NNC1=C(C(=O)C(F)(F)F)CCC1,4.1µM,?,4.1µM,–,7.1µM
O=C(COC(=O)c1cccnc1Cl)NCc1ccco1,–,–,–,39.8µM,–
OC1O[C@H](c2ccc3c(c2)OCO3)[C@H]2CO[C@H](c3ccc4c(c3)OCO4)[C@@H]12 (stereo not given in full),?,–,21µM,–,–
COc1ccccc1N1C(=O)c2cccc3c(N(C)CCO)ccc(c23)C1=O,8.2µM,–,?,–,?
O=C(NC1CCN(C(=O)NCc2ccccc2)CC1)c1ccco1,–,–,–,–,–
CCC(=O)C1=C(c2ccccc2)N(C(=O)CC)n2c(nnc2-c2ccccc2)S1,?,·,–,–,·
O=C(CCNc1ccc(Cc2ccncc2)cc1)c1ccc([N+](=O)[O-])cc1,23.1µM,–[10 µM],?,–,–
CCOC(=O)c1cc(-c2ccc(F)cc2)n(CCC(=O)NC2CCCCC2)c1C,14.6µM,·,14.6µM,–,·
